Bioassay records from PubChem BioAssay.
Compounds with a hit are over-represented: about 2.4% of the library has one in this group of screens.
Cruzain inh noDet – qHTS Assay for Promiscuous and Specific Inhibitors of Cruzain (without detergent); purified cruzain, Z-FR-AMC fluorescence, no detergent; Potency, µM, for inactives: max response, negative = inhibition, hits mostly inhibitors; 2.3% of 200,000 active;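 note: plate controls were enzyme without inhibitor for no effect and buffer without enzyme for full effect; nearly all actives have a fitted effect of over 40% in size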
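Detergent-free condition (0.00005% Triton X-100) in acetate buffer pH 5.5 with DTT. 1.5 nM enzyme and compound were pre-mixed 15 min, then 2 uM Z-FR-AMC substrate added; reaction progress from fluorescence change between first and third reads (60 s).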
Cruzain inh Det – qHTS Assay for Promiscuous and Specific Inhibitors of Cruzain (with detergent); purified cruzain, Z-FR-AMC fluorescence, 0.01% Triton; Potency, µM, for inactives: max response, negative = inhibition, actives largely listed as inhibitors; 0.43% of 200,000 active; AID 1478, 2009;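 note: plate controls were neutral wells for no effect and buffer without enzyme for full effect; nearly all actives have a fitted effect of over 40% in size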
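Detergent-containing arm of a paired screen for aggregation-based inhibition: 0.01% Triton X-100 present. Cruzain at 1.5 nM cleaved 2 uM Z-FR-AMC at pH 5.5 with 5 mM DTT; AMC fluorescence gain over 60 s measured activity.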
Papain counter – qHTS Assay for Inhibitors of Papain: Counterscreen for Cruzain Assay; shares compounds with Cruzain inh Det; Potency, µM, without a hit: max response, negative = inhibition, hits mostly inhibitors; purified papain, Z-FR-AMC fluorescence cleavage; AID 2161, 2009; 41% of 410 active;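 note: 0% = no-compound wells and -100% = no-enzyme wells; nearly all actives have a fitted effect of over 35% in size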
Target sequence (P00784 whole entry, looked up): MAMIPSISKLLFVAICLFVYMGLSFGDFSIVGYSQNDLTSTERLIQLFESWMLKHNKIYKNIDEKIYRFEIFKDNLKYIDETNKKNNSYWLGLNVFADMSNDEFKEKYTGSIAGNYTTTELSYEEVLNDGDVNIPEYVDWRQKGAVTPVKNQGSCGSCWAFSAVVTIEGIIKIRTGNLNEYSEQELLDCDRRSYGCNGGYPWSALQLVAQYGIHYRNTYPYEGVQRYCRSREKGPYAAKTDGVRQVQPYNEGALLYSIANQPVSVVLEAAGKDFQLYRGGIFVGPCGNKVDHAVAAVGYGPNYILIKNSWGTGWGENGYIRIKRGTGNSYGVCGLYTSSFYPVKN
* marks the source's active call; other numbers are inactive results; ? = inconclusive; · = no result shown; ! = not active in a repeat. Calls come from the whole dose curve; as a rule, active = well fitted curve in the direction sought with a large enough effect; inconclusive = small, poorly fitted or top-dose-only effect, or another doubt; inactive = no such curve, though single readings can be large; an effect the other way counts as inactive or inconclusive. Potency is the fitted concentration of half-maximal effect.

SMILES	Cruzain inh noDet	Cruzain inh Det	Papain counter
Cc1ccc(NC(=O)CSc2nc(=O)n(Cc3ccco3)c3c2CCC3)cc1F	-18%	-4%	·
Cc1ccc(OCCCCn2c(CCNC(=O)C3CCCCC3)nc3ccccc32)cc1	·	·	32µM*
C[C@H](O)CON1C(=O)c2ccccc2C1=O	-3%	2%	·
COc1ccccc1C(=O)NCC(c1ccc(N(C)C)cc1)N1CCc2ccccc21 (stereo not given)	?	-11%	·
Cn1c(=O)c(C(=O)COC(=O)c2cc(C(F)(F)F)nc3c(C(F)(F)F)cccc23)c(N)n(Cc2ccccc2)c1=O	-2%	3%	·
CC(C)(C)C(=O)O/N=C1/C(=O)N(c2ccccc2)c2ccccc21	20µM*	1.6µM*	25µM*
Cc1cc2c(C)cc(=O)oc2c2c1NCCC2	-11%	25µM*	16µM*
COc1ccccc1NC(=O)CCC(=O)c1ccc(-c2ccccc2)cc1	-3%	-7%	·
Cc1ccc(OCCn2c(CCNC(=O)C3CCCCC3)nc3ccccc32)cc1	-10%	1.3µM*	-14%
COC(=O)Cn1c(=NC(=O)c2ccc(Cl)s2)sc2cc(C)ccc21	20µM*	22µM*	14µM*
Cc1ccc2[nH]c3c(NCc4ccco4)ncnc3c2c1	-23%	-27%	·
CCC(c1nnnn1Cc1ccccc1)N(Cc1ccccc1)Cc1cc2cc(C)ccc2[nH]c1=O (stereo not given)	·	·	-6%
COc1ccccc1NC(=O)Cn1c(=O)n(-c2cccc(C(C)=O)c2)c(=O)c2c3c(sc21)CN(C(C)=O)CC3	-4%	-1%	·
COc1ccc2[nH]c(=O)c(CN(Cc3nnnn3Cc3ccco3)C3CCCCC3)cc2c1	7.9µM*	7.1µM*	-42%
CC(=O)c1nn(-c2ccc(Br)cc2)cc1C(=O)c1ccccc1	?	-1%	·
COc1ccc(-c2csc(N3C(=N)SCC3=O)n2)cc1	?	3%	·
CCNc1nc(C#N)nc(Nc2ccccc2)n1	·	·	5.6µM*
CCCCNc1ccc(-c2nc(-c3ccccc3)no2)cc1[N+](=O)[O-]	6%	-6%	·
O=S1(=O)c2ccccc2N=NN1Cc1ccc(Cl)c(Cl)c1	?	22µM*	-15%
CC/C=C1/N=C2C(=O)N(C)C(=O)N=C2N(C)N1	·	·	-13%
Cc1ccc(CNC(=O)CCc2c(C)nn(-c3ccc(N4CCCCC4)nn3)c2C)cc1	3%	-3%	·
COc1ccc(/C(C)=N/OC/C(O)=C(\C#N)c2nc3ccccc3[nH]2)cc1	5µM*	1%	·
CCc1ccc2[nH]c(=O)c(CN(Cc3ccco3)Cc3nnnn3Cc3ccco3)cc2c1	·	·	-19%
CC1=C(C#N)C(NC(=O)c2ccccc2)(C(F)(F)F)C(=O)N1 (stereo not given)	1%	-1%	·
COc1ccc(C(=O)N(Cc2cc(OC)c(OC)c(OC)c2)CC2CCCO2)cc1 (stereo not given)	10%	1%	·
SMILES	Cruzain inh noDet	Cruzain inh Det	Papain counter
Cc1ccc(NC(=O)CSc2nc(-c3cccs3)nc3cc(=O)[nH]n23)cc1	9%	3%	·
CCOc1ccc(CNC(=S)N/N=C/c2cccnc2)cc1	-1%	-6%	·
CCOC(=O)[C@H](CCc1ccccc1)N[C@@H](C)C(=O)N1[C@H](C(=O)O)C[C@H]2CCCC[C@@H]21	?	2%	11%
COc1cc2c(cc1NC(=O)Nc1ccccc1)oc1ccccc12	?	7%	·
O=C(Nc1nnc(CSCc2ccccc2F)s1)c1cccc([N+](=O)[O-])c1	?	-7%	·
COc1ccc(OCC(=O)NC(=S)Nc2ccc3c4c(cccc24)CC3)cc1	?	-12%	·
Cc1ccc(S(=O)(=O)c2nc(-c3ccccc3)oc2SCC(=O)NC2CCCCC2)cc1	2%	-1%	·
CC1CCCCN1C(=O)c1ccc2c(c1)N(Cc1ccc(F)cc1)C(=O)c1ccccc1S2(=O)=O (stereo not given)	?	-1%	·
COc1cc(NS(=O)(=O)c2c(C(=O)N3CCCCC3)c(C)n(C)c2C)cc(OC)c1OC	11%	-1%	·
COc1ccccc1OCCCn1c(CCNC(=O)C2CCCCC2)nc2ccccc21	·	·	28µM*
CCC(C)[C@@H](N)C(=O)N/N=C/c1ccc2ncccc2c1 (stereo not given in full)	10µM*	10µM*	6%
CN(C)c1ccc(NC(=O)c2ccc([N+](=O)[O-])cc2Cl)cc1	?	-1%	·
COc1ccc(Cn2c(CCC(=O)Nc3ccc(C)cc3C)nc3cccnc32)cc1	19%	1%	·
COc1ccc(-c2nc3c(c(SCc4ccc(Br)cc4)n2)Cc2c(CO)cnc(C)c2O3)cc1	23%	-1%	·
O=C(NCCc1nc2ccccc2n1CCCOc1ccc(Cl)cc1)C1CCCCC1	16%	2µM*	28µM*
COC(=O)Sc1nc(N2CCOCC2)c2c(c1C#N)CC(C)(C)OC2	16µM*	10µM*	16µM*
COc1cc(/C=C(\C#N)C(N)=O)cc(CSc2nc3ccccc3s2)c1O	-1%	-8%	·
COc1ccc(CCNC(=O)CSc2nnnn2-c2cccc(C(C)=O)c2)cc1OC	-6%	-1%	·
O=C(O)c1c(Sc2ccccc2)c2cc(Cl)ccc2n1Cc1ccc(Cl)cc1	?	28µM*	28µM*
COc1ccccc1CNC(=O)C1CCN(S(=O)(=O)c2cn(C)cn2)CC1	-1%	-1%	·
O=C(COC(=O)CNC(=O)C1CCCCC1)Nc1ccc2ccccc2c1	7.9µM*	4.5µM*	-14%
COc1cccc(/C=C/C(=O)OCC(=O)Nc2ccccc2Sc2ccccc2)c1	-27%	-5%	·
Cc1ccc2[nH]c(=O)c(CN(CCO)Cc3nnnn3Cc3ccco3)cc2c1	·	·	1%
O=C(CSc1nnc(-c2ccccc2)c(-c2ccccc2)n1)NCc1ccco1	?	-12%	·
COc1cccc(NC(=O)C(=O)NCCc2csc(-c3ccc(C)cc3)n2)c1	-2%	0%	·
SMILES	Cruzain inh noDet	Cruzain inh Det	Papain counter
O=C(/C=C/c1ccc2c(c1)OCO2)Nc1ccc(-n2nncc2-c2ccccc2)cc1	·	·	14µM*
CCOC(=O)c1[nH]c(C)c(CCC(=O)Nc2cccc(C(F)(F)F)c2)c1C	-7%	-4%	·
O=C(COc1ccccc1[N+](=O)[O-])N(Cc1ccco1)c1ccccn1	-1%	-3%	·
CCOC(=O)C(C(=O)OCC)N(C#N)c1nc(SC)nc(N(C)C)n1	3.2µM*	2.5µM*	16µM*
CCc1c(C)sc(NC(=O)c2cc(-c3ccc(OC)c(OC)c3)on2)c1C#N	-8%	-4%	·
CC(=O)Nc1ccc(C)cc1-c1nc2ccccc2n(CC(=O)Nc2cc(Cl)ccc2C)c1=O	12%	-4%	·
CCOc1ccc2[nH]c(=O)c(CN(CCO)Cc3nnnn3CCc3ccccc3)cc2c1	6%	-2%	·
Cc1ccc(Cl)cc1NC(=O)Cn1nc2c(cc1=O)CC(C)CC2 (stereo not given)	-5%	0%	·
O=C(CNC(=O)C1CCCCC1)OCC(=O)c1ccc(C2CCCCC2)cc1	·	·	-4%
CCc1cc2c(=O)[nH]c(Cc3ccc(Cl)cc3)nc2s1	-10%	5%	·
CC(=O)NCCNC(=O)[C@H](Cc1ccccc1)NC(=O)c1cccs1	2%	4%	·
CCCCC(=O)O[C@]1(C(=O)CO)[C@H](C)C[C@H]2[C@@H]3CCC4=CC(=O)C=C[C@]4(C)[C@@]3(F)[C@@H](O)C[C@@]21C	?	-3%	·
